Screening data as filed in PubChem BioAssay.
Pf growth 48h – inhibits P. falciparum growth in the first generation, 48 h; Potency, µM (top dose mostly 28.7 µM), inactives show at the top dose activity change, negative = inhibition, usual class: inhibitors; 310,000 tested, 5.9% active; P. falciparum luciferase growth in erythrocytes, 48 h; note: % is set by controls: 0 for no effect and ±100 for the full control effect
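Cell-based growth assay: transgenic P. falciparum expressing firefly luciferase, cultured in red cells within RPMI 1640 containing 0.5% w/v Albumax, 24 mM bicarbonate and gentamycin. A drop in luciferase activity indicates inhibition.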
Sm TGR inh – S. mansoni TGR enzyme inhibition; Potency, µM (doses to about 114 µM), without a hit: at the highest dose activity change, negative = inhibition, most hits filed as inhibitors; 360,000 tested, 3% active; purified TGR, DTNB reduction, TNB absorbance 405 nm; note: % is set by controls: 0 for no effect and ±100 for the full control effect; nearly all actives have a fitted effect of over 60% in size
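TGR 20 nM + NADPH 100 uM (dispensed conc.), cpd preinc 15 min RT; start with NADPH (500 uM addition) then DTNB (15 mM addition). Kinetic TNB absorbance, 405 nm filter. Four-parameter Hill fit across titration.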
SARS PLpro yeast – inhibitors of SARS-CoV papain-like protease in yeast | 330,000 tested, 0.19% active | Potency, µM (titrated, usually from 32.9 µM), inactives show at the highest dose activity, positive = growth rescue, actives largely listed as activators | S. cerevisiae expressing SARS-CoV PLpro, growth rescue | AID 485353; calls by dose curve; note: 0% is about no effect; nearly all actives have a fitted effect of over 55% in size
Pf growth 96h – P. falciparum growth inhibition at 96 hours. P. falciparum luciferase reporter growth, 96 h. Potency, µM (top dose mostly 28.7 µM), without a hit: at the top dose activity change, negative = inhibition, usual class: inhibitors. 320,000 tested, 6.9% active; note: % is set by controls: 0 for no effect and ±100 for the full control effect
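Luminescence readout: decreased luciferase signal marks inhibited growth of reporter-expressing P. falciparum in infected red cells (2% hematocrit, 0.05% parasitemia final), exposed to compound two generations (96 h, 37 C, 5% CO2).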
* marks the source's active call; other numbers are inactive results; u = inconclusive; x = no result shown; [ ] = another dose, or the depositor's remark. The list is not random: actives were taken first. Their share in the collection is about 12%. Unless noted, calls come from the whole dose curve; as a rule, active = well fitted curve in the direction sought with a large enough effect; inconclusive = small, poorly fitted or top-dose-only effect, or another doubt; inactive = no such curve, though single readings can be large; an effect the other way counts as inactive or inconclusive. Potency is the fitted concentration of half-maximal effect.

SMILES	Pf growth 48h	Sm TGR inh	SARS PLpro yeast	Pf growth 96h
CC(=O)Nc1ccc(S(=O)(=O)n2nc(-c3ccc(C)cc3)nc2N)cc1	-13.7%	5.9%	4.8%	1.65µM*
Cc1nnc(SCc2ccc(F)cc2)n1NC/C=C/c1ccccc1	-9.6%	-10.0%	18.4%	5.86µM*
CC1CCC2(CC1)NC(=O)N(CC(=O)Nc1sc3c(c1C(N)=O)CCC3)C2=O (configuration not stated)	25.0%	39.8µM*	0.4%	20.4%
CC(=O)Oc1ccc(OC(C)=O)c(SCCCCCN2CCOCC2)c1	5.22µM*	50.1µM*	-0.2%	7.38µM*
Cc1ccc(C(=O)Nc2ccccc2N2CCCC2)cc1S(=O)(=O)N1CCOCC1	u	-16.0%	2.2%	u
CCCCNC(=O)c1ccccc1SCC(=O)NC1CCCCCCC1	u	1.4%	0.4%	-24.2%
CCc1ccc(NC(=O)C(=O)NCCc2csc(-c3cccc(F)c3)n2)cc1	x	3.0%	x	x
COc1cc2c(cc1OC)C(c1ccc([N+](=O)[O-])cc1)NC(=O)C2 (configuration not stated)	13.5%	0.0%	1.5%	u
CC(C)(C)c1ccc(C(=O)OCCN2CCCCC2)cc1	26.7%	-4.5%	-2.7%	5.86µM*
O=C(CCc1cn2ccccc2n1)NC1CCCc2c1cnn2-c1ccccc1F (configuration not stated)	-19.2%	-25.2%	-4.6%	13.1µM*
Cc1ccc(C(=O)Nc2cccc(C(F)(F)F)c2)cc1Nc1cncnc1	0.9%	u	-16.4%	11.7µM*
CCOC(=O)[C@H]1[C@H]2COc3ccc(OC)cc3[C@@H]2N2C(=O)c3ccccc3NC(=O)[C@@]12C	u	1.8%	-5.6%	u
CC(C)Oc1ccc(C(=O)CCN2CCCCC2)cc1	3.0%	0.398µM*	-62.4%	-8.8%
CCCOc1ccc(C(=O)NNC(=S)NC(=O)CC)cc1	u	-22.2%	-6.5%	14.7µM*
COc1ccc(C(=O)NC(=S)N2CCC(C)CC2)cc1Br	87.3%	6.6%	1.8%	u
COc1c(F)c(F)c(C(=O)Nc2ccccc2N2CCN(C(=O)C(C)C)CC2)c(F)c1F	0.928µM*	-1.2%	-6.5%	57.0%
CCOC(=O)[C@H]1[C@H]2COc3ccc(C)cc3[C@@H]2N2C(=O)c3cc(OC)c(OC)cc3NC(=O)[C@@]12C	11.7µM*	-11.0%	-3.3%	u
Cc1cnn(-c2cc(N/N=C/c3cccc(F)c3)ncn2)c1	1.2%	-12.6%	-3.6%	1.85µM*
O=C(CSc1nncn2c1cc1occc12)Nc1ccccc1C(F)(F)F	x	-18.9%	x	x
Cn1nc(C(=O)OCC(=O)Nc2ccc(C(N)=O)cc2)c2ccccc2c1=O	x	x	-0.1%	x
Cc1cc(Nc2ccc(C)c(C)c2)n2cnnc2n1	x	0.0%	x	x
CC(=O)c1cc(-c2ccccc2)n(CC(=O)Nc2ccc(C)cc2C)c1C	x	-0.2%	x	x
CC(=O)N1c2ccccc2C(=O)C1N1CCN(c2cccc(C)c2C)CC1 (configuration not stated)	x	-1.5%	x	x
CC1CCC2(CC1)NC(=O)N(CC(=O)NC(=O)NC1CCCC1)C2=O (configuration not stated)	-14.5%	-15.8%	0.9%	13.1µM*
Cc1ccc(S(=O)(=O)N2CCN(c3ncnc4sccc34)CC2)cc1C	13.1µM*	2.2%	4.7%	11.7µM*
SMILES	Pf growth 48h	Sm TGR inh	SARS PLpro yeast	Pf growth 96h
CC(=O)N1CCOc2cc(S(=O)(=O)N(C)Cc3ccccc3)c(Cl)cc21	x	-17.1%	x	x
CC(=O)O[C@H]1CCC2C3CCC4=CC(=O)CCC4=C3C=C[C@@]21C (some centres not stated)	0.0%	5.01µM*	-0.1%	0.0%
C=CCn1c(SCC(=O)c2c(N)n(C3CC3)c(=O)[nH]c2=O)nnc1-c1ccoc1C	9.28µM*	-23.4%	1.8%	u
COCCN(C(=O)COC(=O)Cc1coc2cc3c(cc12)CCC3)c1c(N)n(Cc2ccccc2)c(=O)[nH]c1=O	-10.8%	4.7%	-2.9%	4.4%
S=C(NCCc1ccccc1)NCC(c1ccco1)N1CCCCC1 (configuration not stated)	u	-11.6%	0.6%	2.62µM*
CCC(C)c1ccc(S(=O)(=O)N2CCN3CCCC3C2)cc1 (configuration not stated)	14.7%	-6.6%	0.2%	-14.5%
Cc1cc2ncn(-c3ncccc3[N+](=O)[O-])c2cc1C	0.0%	44.7µM*	-26.8%	4.4%
O=C(Oc1c(CN2CCOCC2)cc(Cl)c2cccnc12)c1ccccc1Br	1.85µM*	-27.0%	-0.5%	10.4µM*
Brc1c(C[n+]2ccccc2)nc2ccccn12	u	5.3%	6.4%	u
COc1ccc(C(C2C(=O)CC(C)(C)CC2=O)C2C(=O)CC(C)(C)CC2=O)cc1COCC(F)(F)F	2.9%	39.8µM*	5.2%	1.8%
Cc1ccc2cccc(OCC(=O)c3cc(C)n(Cc4ccco4)c3C)c2n1	13.1µM*	u	1.6%	u
Cc1ccc(C)c(C(=O)N2CCC(c3nc4c(nnn4Cc4ccccc4)c(=O)[nH]3)CC2)c1	x	1.6%	x	x
CC(=O)O[C@H]1CC[C@H]2[C@@H]3CCC4=CC(=O)CCC4=C3C=C[C@]12C	-5.1%	x	x	u
O=C(N/N=C/c1cccnc1)c1ccc([N+](=O)[O-])cc1	-3.0%	4.7%	-5.5%	u
COc1cc(C(C2C(=O)CC(C)(C)CC2=O)C2C(=O)CC(C)(C)CC2=O)ccc1O	-19.4%	u	4.0%	33.7%
C/C=C/CSc1nc2c(c(=O)[nH]c(=O)n2C)n1Cc1ccc(C)cc1	13.1µM*	-2.3%	-2.8%	u
CCCn1c(=O)c2c(nc3n2CCCN3CCc2ccccc2)n(C)c1=O	u	-10.6%	0.9%	u
CN1CCN(c2ccccc2NC(=O)c2ccc(-c3ccccc3)cc2)CC1	u	6.3%	1.5%	x
CCc1ccc(N2CC(C(=O)NCCC3=CCCCC3)CC2=O)cc1 (configuration not stated)	8.3%	-11.0%	5.6%	12.5%
CC(C)COP(=O)(c1ccc(N(C)C)cc1)C(O)c1ccccc1 (configuration not stated)	-5.2%	9.9%	9.6%	-17.1%
Oc1c(C(c2ccccc2F)N2CCCCC2)sc2nc(-c3ccco3)nn12 (configuration not stated)	x	-17.3%	x	x
CCOc1ccc(C(=O)NCC(=O)N2CCCCCCC2)cc1	u	-17.0%	-5.3%	u
Cc1cc2oc(C(=O)Nc3c(C)n(C)n(-c4ccccc4)c3=O)cc(=O)c2cc1C	x	-0.9%	x	x
O=C(Oc1c(Cl)cc(Cl)c2cccnc12)N1CCCCC1	-12.4%	5.4%	-1.7%	5.22µM*
CCOC(=O)c1ccc(S(=O)(=O)N2CCN(C3CCCC3)CC2)cc1	12.4%	12.6µM*	-1.1%	6.2%
SMILES	Pf growth 48h	Sm TGR inh	SARS PLpro yeast	Pf growth 96h
CCOP(=O)(c1ccccc1)C(O)c1ccc(F)cc1 (configuration not stated)	-5.4%	-5.6%	19.1%	7.38µM*
C=CCn1c(SCC(=O)c2c(N)n(C3CC3)c(=O)[nH]c2=O)nnc1-c1ccc(OC)cc1	u	-8.8%	1.5%	u
Cc1[nH]nc2c1C(c1ccc3c(c1)OCO3)C(C#N)=C(N)O2 (configuration not stated)	-7.6%	-5.1%	-2.6%	48.7%
Cc1cc(C(=O)CCl)c(C)n1Cc1ccco1	15.8%	3.98µM*	u	197.0%
CCCCCCOc1ccc(/C(C)=N/NC2=NCCN2)cc1[N+](=O)[O-]	u	x	-3.5%	27.9%
Fc1ccccc1OCCCCCCN1CCCC1	-29.3%	-21.8%	-1.8%	-9.3%
